# Reference: ChEMBL document CHEMBL4513136, “CO-ADD screening of CSIC (Spain) compounds”
# Entries with a potency or affinity are not part of this list.
# How the values were obtained:
# [1] = test system: Klebsiella pneumoniae; conditions: Concentration 32 ug.mL-1; ASSAY_TEST Inhibition of Bacterial Growth; detection method Absorption (OD600); MEDIA CAMHB; plate type 384well; NBS; CORNING #3640; time 18 hr
# [2] = test system: Candida albicans; conditions: 32 ug/mL
# [3] = test system: Cryptococcus neoformans; conditions: Concentration 32 ug.mL-1; ASSAY_TEST Inhibition of Fungal Growth; detection method Resazurin; Absorption (OD600-OD570); plate type 384well; NBS; CORNING #3640
Compound,Inhibition [1],Inhibition [2],Inhibition [3]
O=C(Cc1cc(O)ccc1O)Nc1ccc(O)cc1O,6.35%,4.45%,-73.31%
O=C(Nc1ccc(O)cc1O)Nc1cc(O)ccc1O,9.23%,-2.25%,15.83%
COc1ccc(C(=O)/C=C/c2ccc(OC)cc2OC)cc1,-4.58%,9.33%,-93.49%
COc1ccc(OC)c(C(=O)CCc2ccccc2O)c1,4.74%,4.16%,-73.15%
COc1ccc(OC)c(C(=O)/C=C/c2c[nH]c3ccc(OC)cc23)c1,2.62%,3.54%,-74.27%
COc1ccc(OC)c(CC(=O)Nc2cc(OC)ccc2OC)c1,5.13%,6.79%,-78.53%
COc1ccc(OC)c(NC(=O)Nc2ccc(OC)cc2OC)c1,6.68%,-0.5%,-79.12%
COc1ccc(OC)c(C(=O)/C=C/c2ccccc2O)c1,-4.68%,16.8%,-71.16%
COc1ccc(OC)c(C(=O)CCc2ccc(O)cc2)c1,3.34%,1.55%,-66.83%
O=C(Cc1cc(O)ccc1O)Nc1cc(O)ccc1O,9.18%,0.34%,-2.68%
COc1ccccc1/C=C/C(=O)c1cc(OC)c(OC)cc1OC,12.89%,3.46%,-68.54%
O=C(OCc1ccccc1)N1C(=O)C(c2ccccc2NC(=O)C(F)(F)F)=C(O)C1Cc1ccccc1 (stereo not drawn),7.86%,0.9%,-95.18%
COC(=O)C1(Cc2ccc(OCc3c(Cl)cccc3Cl)cc2)C(C)C(=O)N1Cc1ccc(OC)cc1 (stereo not drawn),5.7%,7.8%,-62.93%
COc1ccc(OC)c(CC(=O)Nc2ccc(OC)cc2OC)c1,9.85%,16.6%,-87.08%
O=C(/C=C/c1c[nH]c2ccc(O)cc12)c1cc(O)ccc1O,6.02%,4.1%,-105.31%
COc1ccc(CN2C(=O)C(C)C2(Cc2cn(C(=O)OC(C)(C)C)c3ccccc23)C(=O)OC(C)(C)C)cc1 (stereo not drawn),15.95%,7.68%,-81.49%
O=C(CCc1ccc(O)cc1O)c1cc(O)ccc1O,10.96%,3.81%,-52.63%
O=C(/C=C/c1ccccc1O)c1cc(O)c(O)cc1O,21.23%,6.47%,-81.74%
O=C(Cc1cc(O)ccc1O)Nc1ccc(O)cc1,12.9%,2.83%,-32.05%
Oc1ccc(O)c(-c2cn(-c3ccc(O)c(O)c3)nn2)c1,-0.99%,3.17%,-118.29%
COc1ccc(NC(=O)Cc2cc(OC)ccc2OC)cc1,9.76%,1.24%,-67.4%
CC1C(=O)N(Cc2ccc(OCCN3CCOCC3)cc2)C1(Cc1ccccc1)C(=O)O (stereo not drawn),2.32%,1.79%,-59.46%
COc1ccc(OC)c(-c2cn(-c3ccc(OC)c(OC)c3)nn2)c1,-16.63%,10.9%,-110.55%
Oc1ccc(-n2cc(-c3cc(O)ccc3O)nn2)cc1,10.3%,1.72%,-19.32%
COC(=O)c1c(C(Cc2ccccc2)NC(=O)OCc2ccccc2)[nH]c2ccccc12 (stereo not drawn),2.35%,0.58%,-63.52%
COc1ccc(OC)c(C(=O)/C=C/c2ccc(O)cc2)c1,-6.02%,2.83%,-65.46%
